Screens: PubChem, National Center for Advancing Translational Sciences (NCATS)
DT40 TDP1 CPT = DT40-hTDP1 cell growth loss with CPT; chicken DT40 Tdp1-/-;hTDP1 cells + 20 nM CPT, ATP luminescence, 48 h; AID 686979; Potency, µM (highest dose often 46.2 µM), usual class: inhibitors; 420,000 compounds, 12% hits; note: nearly all actives have a fitted effect of over 55% in size
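Chicken DT40 Tdp1-/- cells stably complemented with human TDP1 were seeded at 400 cells/well in medium containing 20 nM camptothecin, exposed to pin-transferred compounds, and grown at 37 °C for at least 48 hr. Viability was read as ATP luminescence.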
HT1080 IDH1KD tx = HT-1080 IDH1 knockdown cell toxicity (counter line); HT-1080 IDH1 knockdown viability, ATP luminescence, 48 h; Potency, µM (series often up to 46.1 µM), hits mostly cytotoxic; 360,000 compounds, 2% hits
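IDH1KD HT-1080 cells, 750/well, RPMI + 5% FBS; compound pinned after 2 h settling; 48 h, 37 °C; CellTiter-Glo luminescence; % activity normalised to DMSO and no-cell wells; curves fitted, classed by r2 and efficacy.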
IL1B secr inh = inflammasome signaling inhibition, IL-1 beta readout; 360,000 compounds, 4.7% hits; activity change, % at 57.5 µM; THP-1 LPS/ATP IL-1B secretion, AlphaLISA, 16 h; stronger effect = lower value; in the data active = activity change below about -50%; inconclusive = mostly about -30% to -49%
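Secreted IL-1B measured by AlphaLISA bead assay after 16 h compound exposure of THP-1 cells; compounds (final up to 57.5 uM) added 1 h before LPS (250 ng/mL) and ATP (1.25 mM) stimulation; lower signal means less secretion.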
TDP1 cell noCPT = qHTS for Inhibitors of human tyrosyl-DNA phosphodiesterase 1 (TDP1): qHTS in cells in absence of CPT; DT40 Tdp1-/- hTDP1 cells, no CPT, ATP luminescence, 48 h; Potency, µM (titrated, usually from 46.2 µM), hits mostly inhibitors; 420,000 compounds, 15% hits; note: nearly all actives have a fitted effect of over 55% in size
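Luminescent ATP content (CellTiter-Glo) served as the growth readout. Knockout chicken DT40 cells expressing human TDP1 were exposed to compounds without camptothecin for a minimum 48 hr at 37 °C.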
HT1080NT lethal = kills 2HG-producing HT-1080-NT fibrosarcoma cells | HT-1080-NT fibrosarcoma viability, CellTiter-Glo ATP luminescence, 48 h | Potency, µM (doses to about 46.1 µM), hits mostly cytotoxic | 360,000 compounds, 1.6% hits;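 note: NT is the 2HG producing partner of a matched IDH1 knockdown line; nearly all actives have a fitted effect of over 55% in size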
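A 48-hour cytotoxicity screen used HT-1080-NT cells plated 2 hours before compound delivery. ATP-based CellTiter-Glo luminescence measured viability, normalized to DMSO and no-cell controls.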
Hits are given with their value; . = inactive; ? = inconclusive; / = no result shown; [ ] = remark or other dose. This is a sample that favours compounds with a hit; in the whole collection about 19% have one here. Unless noted, calls come from the whole dose curve; as a rule, active = well fitted curve in the direction sought with a large enough effect; inconclusive = small, poorly fitted or top-dose-only effect, or another doubt; inactive = no such curve, though single readings can be large; an effect the other way counts as inactive or inconclusive.

SMILES	DT40 TDP1 CPT	HT1080 IDH1KD tx	IL1B secr inh	TDP1 cell noCPT	HT1080NT lethal
O=C(NCCc1nc2ccccc2n1CCCOc1ccc2ccccc2c1)C1CCCCC1	?	/	/	11µM	/
Oc1ccccc1-c1nc(NCc2ccco2)c2ccccc2n1	.	.	.	?	.
COc1ccc(NC(=O)N2CCN(c3cccc(C(F)(F)F)c3)CC2)cc1	2.1µM	.	.	7.3µM	.
N/C(=N\S(=O)(=O)c1cccs1)c1ccccc1	.	.	.	.	.
CCOC(=O)c1ccc(NC(=O)CSc2nc3ncccc3[nH]2)cc1	?	.	.	20.6µM	.
Cc1noc(C)c1CSc1nc2ccccc2n1C	?	.	.	.	.
CC(C)(C)OC(=O)N1CCC(c2c(C(=O)NCCCN3CCc4ccccc4C3)cnn2-c2ccccc2)CC1	?	/	/	23µM	/
O=C(Cn1nnc(-c2ccccc2)n1)Nc1ccccc1N1CCOCC1	?	.	?	13µM	.
COc1ccc(CCNC(=O)c2cc(-c3ccncc3)nc3c(Cl)cccc23)cc1OC	21µM	.	.	21µM	.
NCC(=O)c1c[nH]c2ccccc12	?	/	/	.	/
CCc1ccc(OC(=O)c2sc3ncn(Cc4cccc(F)c4)c(=O)c3c2C)cc1	.	/	/	.	/
CC(C)Oc1cccc(C(=O)Nc2ccc3oc(-c4cccc(Cl)c4)nc3c2)c1	?	/	/	16µM	/
Cc1cc(CNC(=O)COC(=O)C2CC3CCCC(C2)C3=O)cc(C)c1O (stereo not given)	.	.	.	.	.
Cc1sc2ncnc(SCC(=O)NCC3CCCO3)c2c1C (stereo not given)	0.26µM	.	.	5.2µM	.
CN1CCN(S(=O)(=O)c2cnccc2N2CCN(c3cccc(Cl)c3)CC2)CC1	18µM	?	-50	18µM	?
COC(=O)c1cccc(CN2C(=O)C(C)Oc3ccc(C)cc32)c1 (stereo not given)	20.6µM	.	.	20.6µM	.
CC(C)CNC(=O)C1(C)CCCN1C(=O)c1cc2ccccc2s1 (stereo not given)	.	.	.	.	.
O=C(Cc1ccc(NC(=O)C2CCCN(C(=O)C3CCCCC3)C2)cc1)Nc1cccc(C(=O)N2CCCC2)c1 (stereo not given)	29µM	.	.	?	.
CCCOc1ccc(/C=N/NC(=O)C2CCCN2S(=O)(=O)c2ccc(Cl)cc2)cc1 (stereo not given)	16µM	.[9.24 µM]	.	?	?
O=C1ON=C(c2ccccc2)/C1=C/c1ccco1	?	.	.	?	.
O=C(c1cccc(F)c1)N1CCC[C@@]2(CCN(Cc3ccncc3)C2)C1	.	/	/	.	/
CCOc1ccccc1NC(=O)c1cc(=O)c2ccc(C)cc2o1	.	/	/	.	/
CC(C)CN(C(=O)COc1ccc(C(C)(C)C)cc1)C1CCS(=O)(=O)C1 (stereo not given)	.	.	.	23µM	.
Cc1cc(C)nc(N2C(=O)CC(C(C)c3ccccc3)C2=O)n1 (stereo not given)	.	.	.	.	.
O=C1C=C(c2ccccc2)C(c2ccccc2)C1O (stereo not given)	.	.	.	.	.
SMILES	DT40 TDP1 CPT	HT1080 IDH1KD tx	IL1B secr inh	TDP1 cell noCPT	HT1080NT lethal
Cc1cc2nc(C)n(CCCN)c2cc1C	23µM	.	.	18µM	.
COc1ccc(N2C(=O)CS/C2=N\C(=S)Nc2ccccc2)cc1	6.51µM	.	.	5.8µM	?
Cc1cc(F)cc(-c2cc(C(=O)NCC3CCCCC3)[nH]n2)c1	.	?	.	?	.
CCOC(=O)CN(C(=O)c1snc(C(N)=O)c1N)C(C(=O)NC1CCCCC1)c1ccc(F)cc1 (stereo not given)	.	.	.	.	.
CC1=C(C(=O)N(C(C)C)C(C)C)CC(CC(=O)NCCc2ccccn2)C(=O)N1Cc1ccc(C(C)(C)C)cc1 (stereo not given)	16µM	.	.	?	.
O=C(CN1C2CCC1CC(NC(=O)Nc1ccccc1)C2)NCc1ccco1 (stereo not given)	.	.	.	.	.
COc1ccc(CNC(=O)CN2N=C(c3ccccc3)CCC2=O)c(OC)c1	.	/	/	?	/
COc1ccc2[nH]c(=O)c(CN(C(=O)c3cccc(Cl)c3)c3ccccc3OC)cc2c1	23µM	/	/	?	/
Cc1cccc(NC(=S)Nc2cccc(C(F)(F)F)c2)n1	?	.	.	?	.
Cc1nc2scc(C)n2c(=O)c1S(=O)(=O)Nc1ccc(F)cc1	.	.	.	.	.
COc1ccc2c3c(cccc13)C(=O)CC2	18µM	?	?	21µM	?
COc1cc(C(=O)NCCNc2nc3cc(C)ccc3cc2C#N)cc(OC)c1OC	?	.	.	16µM	.
Cc1ccc(C(=O)COC(=O)c2cnccn2)cc1[N+](=O)[O-]	.	.	.	.	.
COc1ccc(NC(=O)c2cc(-c3cc(F)ccc3OC)n[nH]2)cn1	?	.	/	?	.
CCOc1ccc(S(=O)(=O)N2CCCCC2)cc1NC(=O)c1ccccc1	.	.	.	?	.
Cc1cc(C(=O)COC(=O)c2ccc(O)cc2O)c(C)n1C(C)C	18µM	.	.	13µM	.
N#CC(Sc1ccccn1)c1ccc(Cl)cc1 (stereo not given)	?	?	-100	?	.
Cc1ccc2c(=O)cc(C(=O)Nc3ccc(S(=O)(=O)N(C)Cc4ccccc4)cc3)oc2c1C	4.1µM	/	/	3.3µM	/
CC1=C(C(=O)N2CCOCC2)CC(CC(=O)NCCCCc2ccccc2)C(=O)N1Cc1ccc(C(C)(C)C)cc1 (stereo not given)	23µM	.	.	16µM	.
Cc1ccccc1OCC(=O)Nc1nnc(S(=O)(=O)N2CCCCCC2)s1	.	/	/	.	/
O=C(CN1C(=O)COc2ccc(S(=O)(=O)N3CCCC3)cc21)NCCc1ccc(Cl)cc1	?	/	/	23.1µM	/
C=CCc1cc(Cl)ccc1OCCCn1ccnc1	?	.	.	21µM	.
CC(=O)[C@@]1(O)CC[C@H]2[C@@H]3CCC4=CC(=O)CC[C@]4(C)[C@H]3[C@@H](O)C[C@@]21C	.	.	.	.	?
CN(C1CCCCC1)S(=O)(=O)c1ccc(NC(=O)Cn2nc(-c3ccc(F)cc3)ccc2=O)cc1	?	.	.	20.6µM	.
CCOc1cccc2sc(N(CCN(CC)CC)C(=O)c3ccc(S(=O)(=O)N4CCCCC4)cc3)nc12	.	.	.	.	.
O=C(Nc1ccc(Cl)cc1)N1CCOC12CCCCC2	.	.	.	.	.
CCCCn1c(CCC)nc([N+](=O)[O-])c1Sc1ccc(Cl)cn1	18.4µM	.	?	?	.
